# Reference: the supplement of paper PMC11417369
# Over roughly 25,000 sequences, “ln(normalized median fluorescence intensity)” has its median near 6.7; the highest 2% begin near 10. The sample as a whole holds a higher share of the highest values than the screen did.
# Test system: PfHDP1 homeodomain (GST-tagged)
# Experiment: gcPBM binding intensity (ln(normalized median fluorescence intensity)); higher = stronger DNA binding
# How it was run: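 For binding intensity, the highest Masliner-normalised natural-log median intensity across replicate spots of either probe orientation was taken. Protein bound to the array was stained with Alexa488 anti-GST antibody and scanned at 488 nm. The protein, GST-tagged P. falciparum DNA-binding domains from E. coli at about 25 μg on average, had been applied for 1 h to an Agilent 4 × 180k array of primer-extended double-stranded 36-bp intergenic genomic probes and negative controls.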
row,Sequence,gcPBM binding intensity (ln)
1,TACAAATATATAAAATGTACATATATATACATATTA [XGTACX_site3029],6.13
2,ATGATAATTATTAAGGGTACATAAAAATATATCTAT [XGTACX_site8969],6.36
3,TATATATTTCAATAATGTACATATAATATATATATT [XGTACX_site4124],6.6
4,ATATATTTGATAAGAGTGCACAAATACATACATACA [GTGCAC_site9704],9.65
5,CATATACTTCTGTGCACACGAATATTTTTCTTCTTC [CACACA_site1407],11.2
6,ATTAAAAATTATATTTTATAAAAATTAAAAGAAATA [CACACA_negctrl_site65],6.47
7,TATTTTATAATAGGCACACATATAAAAATATATATA [CACACA_site4127],6.57
8,GTATTATTATTATGCACACAAAAATATTTATACATA [CACACA_site3656],10.9
9,GGAAAAAATATATGCACACCCCCCAAAAAAAAAAAA [CACACA_site2222],9.67
10,TTATATGCACTTTTTGCACACGTATGAATAACAAAA [CACACA_site1811],11.5
11,TTTCCCTACCAAAAATGTACTTATAAGCGTTTTTAT [XGTACX_site739],6.5
12,ATATTTGTATAAATTGCACACTTTATTTTTTTTAAG [CACACA_site1558],9.86
13,TAAAATAATTTATGCATACACACATATATATATATA [CACACA_site4021],9.28
14,AACAACTATTAATTTACACACATGTATATATTTTAC [CACACA_site3116],6.82
15,AATTTAATATAATGCACACATAAAACAAAAACAAAA [CACACA_site529],10.5
16,TAGTATTATTATTATGCACACAAAAATATTTATACA [CACACA_site9219],10.4
17,TATATAACATATGGGACACACATGCAACTGTTATAT [CACACA_site3792],6.89
18,ATTTGCTCACAAGAAGCACACAAAAAAAGAAAAAAA [CACACA_site9338],7.34
19,AAGTTTATTATATATAAATTATTATATATATATATA [CACACA_negctrl_site189],9.02
20,AAAGAAAGAAAGAAAAGTACTTAAACTTTTAAAAAT [XGTACX_site8531],6.03
21,CATTAACAAATAAATGCACACATATATATAAATAAT [CACACA_site7892],9.2
22,CATTTGCACACGCACACACACATAAAAAGAAAAATA [CACACA_site6297],10.8

row,Sequence,gcPBM binding intensity (ln)
1,TATATGAAATATTATGCACACAATATATAATATGAT [CACACA_site936],10.2
2,TTCATTCAAATTAACGTGCACATTATTAGTAAAAAC,10.7
3,TCCGTATAATTTTGCACACGAATATAAATTTGATAA [CACACA_site136],10.9
4,GTTCTAATATATTGCACACGTAAAAATATAGGTAAT [CACACA_site886],10.6
5,GTCGAGGATATATAAAGTACATATATATATATGATA [XGTACX_site1128],6.41
6,TATATATATATAATTGCACACATCAAGTTTGATGTT [CACACA_site1288],9.99
7,AATATATAGAAACACACACACAAAAAAAAAAAAAAA [CACACA_site1326],6.47
8,AGTGATTATTAATAATGTACATATCTATAAATATAT [XGTACX_site4734],6.43
9,TATATATATATATATGTGCACATTTATTGCCTTTGC,10.6
10,TATATATATATATGTGCACACATAAAGATATTATTT [CACACA_site3734],10.6
11,GAACAATATATTTGCACACAAAAAATATATATTTAT [CACACA_site3317],10.7
12,GTTAACAAATAATGCACACAAATGGATAAAATTATA [CACACA_site3725],9.97
13,TTTTGAAGTAATACATGTACTTAAATTACTAAAAAA [XGTACX_site1955],6.04
14,GATAATGAATGATGCACACTAAAAATATTCTACAAC [CACACA_site3622],8.94
15,AATTATATAAGCCACGCATGTGTGCATAAAAATACA [TGCATGCA_site114],10.9
16,TTGCAACTCTTCAATCGTACACATTATTTATTATAT [XGTACX_site1377],6.89
17,AAAAAATAGAATATGGGTACTAAAAAGATACAAACA [XGTACX_site4464],6.84
18,TATTCTAATTTTTAAACACACAAATATAAATAAGTA [CACACA_site3149],6.35
19,TATATTAACAAAATGGTGCAATAATTTCTATATTAT [GTGCAC_site9857],10.5
20,AATATTTATGGGTGCACACAAACATACATATATATA [CACACA_site3395],10
21,AAGTTTTCTTAAAATTGTACTTTTCAAAAATAATCT [XGTACX_site277],5.83
22,AAAGTTTTTATAAAAAAAAAAATAAATACCATATAT [XGTACX_negctrl_site113],6.5

row,Sequence,gcPBM binding intensity (ln)
1,AAGTTGAAATAATGTGCACACATTTTTTTTTTTTTT [CACACA_site3368],9.16
2,ATGCAAATAATATAAAGTACACAACATCGCCCAAAG [XGTACX_site1825],7
3,TTATAAAGAAAAAATTGCTTTAAAAGAAAGATTACA [CACACA_negctrl_site960],5.87
4,AGATAAAAAAAGTACACACACACATATATATATATA [CACACA_site3072],9.22
5,TTTTTTTCTAATTATGCACACATATCAAAATATTCA [CACACA_site8886],10.2
6,ATGGACTTTTATAGTTGTACATACTATGAGAACTTT [XGTACX_site2800],7.08
7,ACTGAAAAAAGAAATACACACATTCTGGATCATATA [CACACA_site3860],6.47
8,GGATTTATTTTATATACACACATACCTATATTTATA [CACACA_site7084],6.84
9,TTTTTTTTTTATTTTGCACACTTCTAATTTAGTTGT [CACACA_site3429],10.7
10,GTAAAGGCTATATATGTGCACATTTTTTTTTTTTTT [GTGCAC_site9925],10.9
11,ATATTTAAACGATGGTGTACATATATTACAAGTTGT [XGTACX_site1743],7.03
12,AACAATAAATTATTATGTACACATATATTATATATA [XGTACX_site4629],6.47
13,TCAAAAAATATATTTGCACACTCAAAAAAAAAAAAA [CACACA_site860],10.2
14,TCCATATGCAAACTGGTGCACAAGTAGCTTTTATAT,10.8
15,TATAATATAATTAAAAGTACTTAAAAAAGAATGAAA [XGTACX_site1157],6.99
16,AATGGGGAAGGTTCTACACACAACGCAAATGCCTTA [CACACA_site2758],6.41
17,TTTTAATTTATTTATGCACACATATATAATTACACA [CACACA_site8126],10.1
18,AATTTTTGTTACAAGATGCACTTAATTTTTCTAAAT,7.92
19,ATTATTTATTATTTCTGTACGTATAAAAATAACATT [XGTACX_site1671],6.67
20,AAGAAAAATATTCGTGTGCACAGAAGTATATGTGTG [GTGCAC_site9814],11
